Assay results taken from the supplement of paper PMC10849652.
Targets with a hit are over-represented here; the source holds about 8,800 in all. About 0.5% of all pairs of compound and target were hits.

Key:
Experiment in all cases: log2 fold change, soluble protein after heating vs DMSO (PISA); higher = thermal stabilisation; K562 lysate, 10 uM; active = over 0.2 and 3.5 SD of the protein, either way, in both replicates (recomputed)
vemurafenib = compound: CCCS(=O)(=O)Nc1ccc(F)c(C(=O)c2c[nH]c3ncc(-c4ccc(Cl)cc4)cc23)c1F [vemurafenib]
Outline: (§1)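 K562 pellets were dounce-homogenised in PBS pH 7.4 containing 1 mM MgCl2, and the crude extract, at 1 mg/mL protein, was exposed to 10 μM compound for 30 min. Aliquots were heated for 3 min across 48°C-58°C, pooled, brought to 0.5% NP-40 at 4°C and spun at 21,000xg for 90 min, with the supernatant taken as soluble protein. TMTpro 16plex LC-MS/MS with equalised channel sums quantified that protein. Values are log-two fold changes in thermal stability relative to solvent controls, taken from duplicates.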

[1] = compound: CCCS(=O)(=O)Nc1ccc(F)c(C(=O)c2c[nH]c3ncc(Cl)cc23)c1F
Outline: as §1

barasertib = compound: CCN(CCCOc1ccc2c(Nc3cc(CC(=O)Nc4cccc(F)c4)[nH]n3)ncnc2c1)CCOP(=O)(O)O [barasertib]
Outline: as §1

[2] = compound: CC[C@@H]1C(=O)N(C)c2cnc(Nc3ccc(C(=O)NC4CCN(C)CC4)cc3OC)nc2N1C1CCCC1
Outline: as §1

volasertib = compound: CC[C@@H]1C(=O)N(C)c2cnc(Nc3ccc(C(=O)N[C@H]4CC[C@H](N5CCN(CC6CC6)CC5)CC4)cc3OC)nc2N1C(C)C [volasertib]
Outline: as §1

[3] = compound: CCn1c(C(=O)N(C2CC2)C2CC2)cc2c3c(ncn3C)c(Nc3cc(C)n(C)n3)nc21
Outline: as §1

[4] = compound: CCn1cc(-c2ccnc3[nH]c(-c4cccc(CN(C)C)c4)cc23)c(-c2ccc(NC(=O)N(C)C)cc2)n1
Outline: as §1

[5] = compound: CN1CCC(CNc2ccc3ncc(-c4cccc(OC(F)(F)F)c4)n3n2)CC1
Outline: as §1

saracatinib = compound: CN1CCN(CCOc2cc(OC3CCOCC3)c3c(Nc4c(Cl)ccc5c4OCO5)ncnc3c2)CC1 [saracatinib]
Outline: as §1

sotrastaurin = compound: CN1CCN(c2nc(C3=C(c4c[nH]c5ccccc45)C(=O)NC3=O)c3ccccc3n2)CC1 [sotrastaurin]
Outline: as §1

alvocidib = compound: CN1CC[C@H](c2c(O)cc(O)c3c(=O)cc(-c4ccccc4Cl)oc23)[C@H](O)C1 [alvocidib]
Outline: as §1

Tubastatin A = compound: CN1CCc2c(c3ccccc3n2Cc2ccc(C(=O)NO)cc2)C1 [Tubastatin A]
Outline: as §1

[6] = compound: CNC(=O)C1=CC=CC=C1NC2=NC(=NC=C2Cl)NC3=C(C=C(C=C3)N4CCOCC4)OC
Outline: as §1

defactinib = compound: CNC(=O)c1ccc(Nc2ncc(C(F)(F)F)c(NCc3nccnc3N(C)S(C)(=O)=O)n2)cc1 [defactinib]
Outline: as §1

[7] = compound: CNc1nc(-c2ccc3c(N)n[nH]c3c2)cc(N2C[C@@H](C(=O)NC3CCCCC3)CC[C@H]2C)n1
Outline: as §1

encorafenib = compound: COC(=O)N[C@@H](C)CNc1nccc(-c2cn(C(C)C)nc2-c2cc(Cl)cc(NS(C)(=O)=O)c2F)n1 [encorafenib]
Outline: as §1

[8] = compound: COC(=O)[C@H](CCSC)NC(=O)C1=C(C=C(C=C1)NC[C@H](CS)N)C2=CC=CC=C2
Outline: as §1

alisertib = compound: COc1cc(Nc2ncc3c(n2)-c2ccc(Cl)cc2C(c2c(F)cccc2OC)=NC3)ccc1C(=O)O [alisertib]
Outline: as §1

[9] = compound: COc1cc2nc(-c3cc(F)ccc3O)nc(N[C@@H]3CNC[C@H]3C(C)(C)O)c2cc1OC
Outline: as §1

gefitinib = compound: COc1cc2ncnc(Nc3ccc(F)c(Cl)c3)c2cc1OCCCN1CCOCC1 [gefitinib]
Outline: as §1

Measured: log2 fold change

MAP2K4 isoform 2 (UniProt P45985)
Sequence of UniProt P45985 (P45985 whole entry, looked up): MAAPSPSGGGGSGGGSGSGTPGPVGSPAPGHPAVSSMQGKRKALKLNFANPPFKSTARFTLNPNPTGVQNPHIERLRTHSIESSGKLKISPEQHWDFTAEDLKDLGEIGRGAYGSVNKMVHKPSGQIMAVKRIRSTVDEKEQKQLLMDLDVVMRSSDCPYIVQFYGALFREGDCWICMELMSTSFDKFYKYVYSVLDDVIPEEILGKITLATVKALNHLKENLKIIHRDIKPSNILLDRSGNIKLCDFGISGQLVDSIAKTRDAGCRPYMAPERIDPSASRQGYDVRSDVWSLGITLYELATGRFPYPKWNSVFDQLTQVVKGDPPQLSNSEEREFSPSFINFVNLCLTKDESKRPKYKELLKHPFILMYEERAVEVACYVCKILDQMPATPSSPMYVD
active: vemurafenib 0.601 | [4] 0.936
inactive: [1] 0.243 | barasertib 0.09 | [2] -0.127 | volasertib -0.01 | [3] 0.04 | [5] -0.063 | saracatinib -0.063 | sotrastaurin 0.002 | alvocidib 0.137 | Tubastatin A -0.08 | [6] 0.081 | defactinib 0.013 | [7] 0.061 | encorafenib 0.122 | [8] 0.087 | alisertib -0.069 | [9] -0.022 | gefitinib -0.032

MAP1S (UniProt Q66K74)
Sequence of UniProt Q66K74 (Q66K74 whole entry, looked up): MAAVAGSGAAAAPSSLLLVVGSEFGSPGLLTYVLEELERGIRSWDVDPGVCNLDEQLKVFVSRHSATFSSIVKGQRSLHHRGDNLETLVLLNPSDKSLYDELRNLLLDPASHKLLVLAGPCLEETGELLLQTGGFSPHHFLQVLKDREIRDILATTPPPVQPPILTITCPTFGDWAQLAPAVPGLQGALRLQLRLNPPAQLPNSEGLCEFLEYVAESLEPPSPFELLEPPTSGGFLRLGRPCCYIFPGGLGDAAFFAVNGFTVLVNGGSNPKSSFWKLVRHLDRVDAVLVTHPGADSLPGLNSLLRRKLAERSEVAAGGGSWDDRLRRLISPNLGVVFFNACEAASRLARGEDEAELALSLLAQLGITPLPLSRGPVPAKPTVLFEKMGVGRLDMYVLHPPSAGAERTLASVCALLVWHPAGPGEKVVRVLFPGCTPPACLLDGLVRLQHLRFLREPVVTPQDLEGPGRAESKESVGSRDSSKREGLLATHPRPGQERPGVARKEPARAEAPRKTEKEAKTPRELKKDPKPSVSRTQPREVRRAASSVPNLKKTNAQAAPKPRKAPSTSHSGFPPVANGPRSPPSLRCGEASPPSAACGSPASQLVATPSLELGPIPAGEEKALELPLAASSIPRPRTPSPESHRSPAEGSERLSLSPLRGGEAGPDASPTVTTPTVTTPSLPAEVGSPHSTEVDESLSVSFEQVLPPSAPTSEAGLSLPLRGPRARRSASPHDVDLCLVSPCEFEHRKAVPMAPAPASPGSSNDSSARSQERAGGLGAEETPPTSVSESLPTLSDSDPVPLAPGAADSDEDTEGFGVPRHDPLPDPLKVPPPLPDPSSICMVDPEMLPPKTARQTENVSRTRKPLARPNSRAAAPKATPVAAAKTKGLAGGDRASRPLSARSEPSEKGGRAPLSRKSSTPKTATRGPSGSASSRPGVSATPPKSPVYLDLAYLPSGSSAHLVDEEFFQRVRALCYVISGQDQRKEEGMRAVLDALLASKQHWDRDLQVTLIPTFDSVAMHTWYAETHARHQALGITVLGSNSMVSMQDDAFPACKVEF
inactive: vemurafenib -0.004 | [1] 0.041 | barasertib 0.002 | [2] -0.035 | volasertib -0.024 | [3] -0.01 | [4] -0.056 | [5] -0.022 | saracatinib 0.038 | sotrastaurin 0.037 | alvocidib 0.027 | Tubastatin A -0.072 | [6] -0.01 | defactinib 0.018 | [7] -0.015 | encorafenib 0.008 | [8] 0.06 | alisertib 0.006 | [9] -0.008 | gefitinib -0.021

MRPL19 (UniProt P49406)
inactive: vemurafenib 0.026 | [1] 0.029 | barasertib 0.001 | [2] -0.139 | volasertib -0.056 | [3] 0 | [4] 0.026 | [5] -0.053 | saracatinib 0.016 | sotrastaurin -0.016 | alvocidib -0.056 | Tubastatin A -0.119 | [6] -0.036 | defactinib -0.005 | [7] -0.052 | encorafenib -0.003 | [8] 0.042 | alisertib 0.037 | [9] -0.03 | gefitinib 0.043

KPNA4 (UniProt O00629)
Sequence of UniProt O00629 (O00629 whole entry, looked up): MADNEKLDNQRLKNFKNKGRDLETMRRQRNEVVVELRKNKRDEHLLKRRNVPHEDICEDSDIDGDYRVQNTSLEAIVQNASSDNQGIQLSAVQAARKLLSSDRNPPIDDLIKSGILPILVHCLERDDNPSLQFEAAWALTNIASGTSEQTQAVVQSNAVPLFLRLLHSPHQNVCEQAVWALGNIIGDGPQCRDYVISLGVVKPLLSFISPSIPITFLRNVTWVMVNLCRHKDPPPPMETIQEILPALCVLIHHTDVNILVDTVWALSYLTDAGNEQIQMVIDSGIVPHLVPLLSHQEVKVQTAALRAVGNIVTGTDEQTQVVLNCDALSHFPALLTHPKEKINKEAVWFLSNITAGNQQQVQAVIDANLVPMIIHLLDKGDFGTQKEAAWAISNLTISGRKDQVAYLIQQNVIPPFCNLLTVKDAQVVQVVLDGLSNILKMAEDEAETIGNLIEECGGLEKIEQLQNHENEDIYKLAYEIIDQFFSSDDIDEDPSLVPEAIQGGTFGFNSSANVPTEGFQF
inactive: vemurafenib -0.003 | [1] 0.017 | barasertib -0.089 | [2] 0.048 | volasertib 0.026 | [3] -0.022 | [5] 0.103 | saracatinib -0.032 | sotrastaurin 0.03 | alvocidib -0.098 | Tubastatin A 0.007 | [6] 0.014 | defactinib -0.002 | [7] 0.008 | encorafenib 0.02 | [8] -0.059 | alisertib -0.007 | [9] 0.002 | gefitinib 0.013
active: [4] -0.318

MED8 isoform 2 (UniProt Q96G25)
inactive: vemurafenib -0.022 | [1] 0.018 | barasertib 0.081 | [2] -0.051 | volasertib -0.003 | [3] 0.013 | [4] 0.214 | [5] -0.092 | saracatinib -0.002 | sotrastaurin 0.091 | alvocidib 0.026 | Tubastatin A -0.048 | [6] 0.023 | defactinib -0.009 | [7] 0.045 | encorafenib 0.056 | [8] -0.113 | alisertib -0.07 | [9] 0.059 | gefitinib -0.038

MCMBP (UniProt Q9BTE3)
inactive: vemurafenib -0.029 | [1] 0.019 | barasertib -0.007 | [2] 0.006 | volasertib -0.026 | [3] 0.043 | [4] 0.035 | [5] -0.032 | saracatinib 0.02 | sotrastaurin 0.015 | alvocidib 0.035 | Tubastatin A -0.078 | [6] 0.029 | defactinib 0.041 | [7] -0.003 | encorafenib -0.001 | [8] 0.074 | alisertib 0.005 | [9] 0 | gefitinib 0.011

MED17 (UniProt Q9NVC6)
inactive: vemurafenib 0.028 | [1] 0.007 | barasertib 0.004 | [2] -0.023 | volasertib -0.02 | [3] 0.002 | [4] -0.037 | [5] 0.013 | saracatinib 0.01 | sotrastaurin 0.031 | alvocidib -0.001 | Tubastatin A -0.093 | [6] 0.025 | defactinib -0.035 | [7] -0.019 | encorafenib 0.03 | [8] -0.017 | alisertib -0.012 | [9] 0.023 | gefitinib -0.015

LIG4 (UniProt P49917)
inactive: vemurafenib 0.041 | [1] -0.034 | barasertib -0.04 | [2] -0.087 | volasertib -0.182 | [3] -0.027 | [4] -0.105 | [5] 0.018 | saracatinib 0.027 | sotrastaurin 0.048 | alvocidib 0.02 | Tubastatin A -0.025 | [6] -0.04 | defactinib 0.063 | [7] 0.005 | encorafenib 0.048 | alisertib -0.049 | [9] -0.096 | gefitinib -0.069
active: [8] 0.415

KNOP1 (UniProt Q1ED39)
Sequence of UniProt Q1ED39 (Q1ED39 whole entry, looked up): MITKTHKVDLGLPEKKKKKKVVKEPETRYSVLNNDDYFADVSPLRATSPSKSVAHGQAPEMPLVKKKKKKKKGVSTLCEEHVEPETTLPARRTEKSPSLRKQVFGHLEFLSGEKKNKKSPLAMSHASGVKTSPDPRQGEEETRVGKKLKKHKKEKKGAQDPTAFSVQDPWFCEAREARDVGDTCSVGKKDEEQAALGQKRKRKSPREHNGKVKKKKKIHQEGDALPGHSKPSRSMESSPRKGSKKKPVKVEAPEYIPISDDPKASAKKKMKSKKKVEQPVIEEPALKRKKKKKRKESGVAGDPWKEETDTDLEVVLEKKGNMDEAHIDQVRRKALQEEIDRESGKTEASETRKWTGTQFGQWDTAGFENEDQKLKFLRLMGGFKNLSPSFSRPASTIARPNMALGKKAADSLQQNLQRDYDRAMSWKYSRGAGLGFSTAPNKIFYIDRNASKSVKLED
active: defactinib 0.413
inactive: vemurafenib -0.285 | [1] 0.026 | barasertib -0.014 | [2] 0.315 | volasertib 0.056 | [3] -0.161 | [4] 0.016 | [5] 0.012 | saracatinib -0.029 | sotrastaurin -0.063 | alvocidib -0.004 | Tubastatin A 0.151 | [6] 0.062 | [7] 0.337 | encorafenib -0.023 | [8] 0.022 | alisertib -0.065 | [9] 0.097 | gefitinib -0.03

KIF21A isoform 5 (UniProt Q7Z4S6)
Sequence of UniProt Q7Z4S6 (Q7Z4S6 whole entry, looked up): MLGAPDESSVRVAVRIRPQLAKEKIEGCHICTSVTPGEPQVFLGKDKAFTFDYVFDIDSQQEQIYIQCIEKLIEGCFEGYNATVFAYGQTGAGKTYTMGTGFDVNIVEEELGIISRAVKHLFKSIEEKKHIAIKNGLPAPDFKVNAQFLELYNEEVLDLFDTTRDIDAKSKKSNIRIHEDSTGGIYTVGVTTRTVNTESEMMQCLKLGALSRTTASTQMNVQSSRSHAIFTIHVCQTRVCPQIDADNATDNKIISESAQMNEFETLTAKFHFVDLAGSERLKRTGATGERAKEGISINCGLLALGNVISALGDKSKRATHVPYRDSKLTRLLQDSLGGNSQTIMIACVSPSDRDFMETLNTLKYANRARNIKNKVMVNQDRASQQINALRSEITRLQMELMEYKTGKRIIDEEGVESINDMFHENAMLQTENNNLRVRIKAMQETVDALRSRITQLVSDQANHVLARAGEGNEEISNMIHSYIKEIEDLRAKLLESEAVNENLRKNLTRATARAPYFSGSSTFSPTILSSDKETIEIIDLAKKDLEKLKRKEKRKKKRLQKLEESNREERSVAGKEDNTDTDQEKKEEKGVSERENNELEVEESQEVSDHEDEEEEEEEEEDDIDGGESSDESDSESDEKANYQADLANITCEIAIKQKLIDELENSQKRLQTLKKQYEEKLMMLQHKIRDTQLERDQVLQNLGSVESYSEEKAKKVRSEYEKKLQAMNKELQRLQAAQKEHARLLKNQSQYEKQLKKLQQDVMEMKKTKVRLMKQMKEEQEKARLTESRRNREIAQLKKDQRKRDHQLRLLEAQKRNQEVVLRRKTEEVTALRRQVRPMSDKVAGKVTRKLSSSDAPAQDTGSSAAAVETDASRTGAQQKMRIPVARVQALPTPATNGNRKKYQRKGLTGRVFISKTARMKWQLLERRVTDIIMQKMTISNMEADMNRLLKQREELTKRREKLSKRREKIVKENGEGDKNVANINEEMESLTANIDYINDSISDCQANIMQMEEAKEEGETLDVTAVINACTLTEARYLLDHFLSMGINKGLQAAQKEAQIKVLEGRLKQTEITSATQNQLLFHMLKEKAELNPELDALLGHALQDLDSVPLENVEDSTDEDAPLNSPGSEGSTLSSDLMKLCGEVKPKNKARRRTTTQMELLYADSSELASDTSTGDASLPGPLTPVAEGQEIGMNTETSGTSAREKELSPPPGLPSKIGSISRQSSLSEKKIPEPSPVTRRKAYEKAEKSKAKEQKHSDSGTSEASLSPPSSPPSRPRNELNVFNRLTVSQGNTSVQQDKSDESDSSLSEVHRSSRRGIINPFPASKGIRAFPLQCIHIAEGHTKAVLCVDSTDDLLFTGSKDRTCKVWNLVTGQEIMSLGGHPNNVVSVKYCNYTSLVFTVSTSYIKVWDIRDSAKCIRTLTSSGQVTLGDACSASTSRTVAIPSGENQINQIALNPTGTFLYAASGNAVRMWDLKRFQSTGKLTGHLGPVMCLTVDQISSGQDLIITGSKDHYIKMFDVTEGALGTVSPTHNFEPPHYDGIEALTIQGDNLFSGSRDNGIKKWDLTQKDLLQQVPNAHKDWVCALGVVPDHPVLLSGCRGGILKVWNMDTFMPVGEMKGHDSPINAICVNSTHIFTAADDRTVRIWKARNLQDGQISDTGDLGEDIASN
inactive: vemurafenib 0.03 | [1] 0.041 | barasertib 0.005 | [2] -0.038 | volasertib -0.026 | [3] -0.025 | [4] 0.165 | [5] -0.101 | saracatinib 0.037 | sotrastaurin 0.017 | alvocidib 0.106 | Tubastatin A -0.066 | [6] 0.022 | defactinib 0.007 | [7] 0.008 | encorafenib -0.016 | [8] 0.09 | alisertib -0.033 | [9] -0.002 | gefitinib -0.012

MIF (UniProt P14174)
Sequence of UniProt P14174 (P14174 whole entry, looked up): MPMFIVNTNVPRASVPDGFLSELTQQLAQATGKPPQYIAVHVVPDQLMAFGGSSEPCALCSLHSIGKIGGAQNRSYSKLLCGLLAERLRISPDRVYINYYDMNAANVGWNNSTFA
inactive: vemurafenib 0.025 | [1] -0.047 | barasertib -0.02 | [2] 0 | volasertib -0.025 | [3] 0.021 | [4] -0.274 | [5] 0.084 | saracatinib 0.002 | sotrastaurin 0.002 | alvocidib -0.109 | [6] 0.103 | defactinib -0.05 | [7] -0.145 | encorafenib -0.028 | [8] -0.013 | alisertib 0.005 | [9] -0.006 | gefitinib 0.068
active: Tubastatin A 0.545

LZTR1 (UniProt Q8N653)
inactive: vemurafenib 0.026 | [1] -0.118 | barasertib 0.081 | [2] 0.002 | volasertib -0.125 | [3] -0.012 | [4] 0 | [5] -0.047 | saracatinib -0.031 | sotrastaurin 0.065 | alvocidib 0.178 | Tubastatin A -0.168 | [6] -0.001 | defactinib -0.036 | [7] -0.012 | encorafenib -0.039 | [8] 0.174 | alisertib -0.047 | [9] 0.137 | gefitinib 0.091

MRPL28 (UniProt Q13084)
inactive: vemurafenib 0.005 | [1] 0.009 | barasertib 0.053 | [2] -0.06 | volasertib 0.019 | [3] 0.024 | [5] -0.356 | saracatinib -0.016 | sotrastaurin 0.055 | alvocidib 0.261 | Tubastatin A -0.074 | [6] -0.11 | defactinib 0.039 | [7] 0.001 | encorafenib 0.026 | [8] -0.026 | alisertib 0.045 | [9] -0.02 | gefitinib 0.072
active: [4] 0.411

MICU2 (UniProt Q8IYU8)
inactive: vemurafenib -0.061 | [1] 0.043 | barasertib 0.109 | [2] -0.023 | volasertib 0 | [3] -0.036 | [4] 0.013 | [5] -0.101 | saracatinib 0.021 | sotrastaurin 0.126 | alvocidib 0.03 | Tubastatin A -0.039 | [6] 0.01 | defactinib 0.003 | [7] 0.009 | encorafenib 0.015 | [8] -0.091 | alisertib 0.039 | [9] -0.128 | gefitinib -0.054

MACO1 (UniProt Q8N5G2)
Sequence of UniProt Q8N5G2 (Q8N5G2 whole entry, looked up): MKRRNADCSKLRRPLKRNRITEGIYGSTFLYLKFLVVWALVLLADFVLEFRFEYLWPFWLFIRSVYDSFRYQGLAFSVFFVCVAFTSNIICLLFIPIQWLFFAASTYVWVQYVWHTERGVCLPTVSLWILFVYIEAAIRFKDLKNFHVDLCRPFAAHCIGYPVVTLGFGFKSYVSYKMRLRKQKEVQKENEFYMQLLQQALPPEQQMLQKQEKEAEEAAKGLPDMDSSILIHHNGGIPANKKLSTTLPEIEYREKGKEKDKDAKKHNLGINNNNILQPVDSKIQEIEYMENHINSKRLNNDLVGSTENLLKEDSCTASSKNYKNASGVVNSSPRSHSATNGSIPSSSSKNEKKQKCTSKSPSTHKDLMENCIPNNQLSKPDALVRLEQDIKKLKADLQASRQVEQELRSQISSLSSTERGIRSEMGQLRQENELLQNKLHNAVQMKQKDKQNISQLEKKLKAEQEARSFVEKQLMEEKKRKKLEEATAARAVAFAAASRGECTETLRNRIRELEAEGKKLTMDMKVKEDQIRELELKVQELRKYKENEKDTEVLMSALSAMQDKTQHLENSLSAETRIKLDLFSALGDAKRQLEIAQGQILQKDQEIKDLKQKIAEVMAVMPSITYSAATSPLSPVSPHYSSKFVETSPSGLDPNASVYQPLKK
inactive: vemurafenib -0.114 | [1] -0.003 | barasertib -0.063 | volasertib -0.009 | [3] 0.025 | [4] 0.113 | [5] -0.037 | saracatinib 0.064 | sotrastaurin -0.01 | alvocidib -0.003 | Tubastatin A -0.003 | [6] -0.012 | defactinib 0.01 | [7] 0.119 | encorafenib -0.101 | [8] -0.016 | alisertib -0.024 | [9] -0.005 | gefitinib 0.04
active: [2] 0.296

MRPL46 (UniProt Q9H2W6)
inactive: vemurafenib 0.058 | [1] -0.001 | barasertib -0.015 | [2] 0.115 | volasertib 0.044 | [3] 0.064 | [5] -0.029 | saracatinib 0.024 | sotrastaurin 0.032 | alvocidib 0.125 | Tubastatin A -0.097 | [6] 0.28 | defactinib 0.051 | [7] 0.058 | encorafenib -0.032 | [8] 0 | alisertib 0.02 | [9] -0.045 | gefitinib 0.041
active: [4] 0.523
